High-throughput results deposited in PubChem BioAssay by National Center for Advancing Translational Sciences (NCATS).
An excerpt weighted towards active compounds, which were near 2.3% of everything screened.
Nrf2 ARE act: Nrf2 pathway activation; AREc32 ARE-luciferase reporter (MCF7-derived line), luminescence, 24 h; 410,000 compounds, 0.31% hits; Potency, µM (highest dose often 46.1 µM), inactives show at the highest dose activation, usual class: activators; note: potency is the fitted concentration of half-maximal effect; % of control where 0% means no effect; nearly all actives have a fitted effect of over 65% in size
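AREc32 cells carrying an ARE-driven firefly luciferase, 1000 cells/well in OPTI-MEM with 5% FBS, dosed after overnight attachment and incubated 24 hr at 37 deg C. Steady-Glo luminescence read after 30 min at RT.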
Nrf2 inh: Nrf2 pathway inhibition | Potency, µM (highest dose often 46 µM), without a hit: top-dose activity change, negative = inhibition, most hits filed as inhibitors | A549 ARE-Fluc reporter, luciferase luminescence, 18-24 h | 360,000 compounds, 2.1% hits; note: potency is the fitted concentration of half-maximal effect; % is set by controls: 0 for no effect and ±100 for the full control effect; nearly all actives have a fitted effect of over 60% in size
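Two sequential reads on A549 ARE_Fluc cells exposed to compound for 18-24 h: a CellTiter-Fluor fluorescence read for viability, then a luciferase luminescence read for Nrf2/ARE activity.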
A549 viability: counter-screen for Nrf2 inhibitors: cytotoxicity in A549 cells; Potency, µM (series often up to 46 µM), for the others: at the top dose activity change, negative = cytotoxicity, hits mostly inhibitors; AID 504648; 390,000 compounds, 0.16% hits; A549 ARE-Fluc cells, CellTiter-Fluor viability, 18-24 h; note: potency is the fitted concentration of half-maximal effect; % is set by controls: 0 for no effect and ±100 for the full control effect
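Cytotoxicity counterscreen: CellTiter-Fluor fluorescence was measured in A549 ARE_Fluc cells after 18-24 h of compound exposure in a concentration series. The subsequent BugLite luminescent read reports ARE-luciferase activity.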
Giardia killer: Giardia lamblia killing | activity change, % at 7.66 µM, hits read low | 340,000 compounds, 0.15% hits | Giardia lamblia trophozoite viability; in the data active = activity change below about -80%; inconclusive = between about -30% and that limit;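 note: parasites exposed to compound for two days anaerobically before the ATP read; % is set by controls: 0 for no effect and ±100 for the full control effect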
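Trophozoite viability was measured as ATP-dependent luminescence, read 15-30 min after reagent addition. Before that, parasites at 100 cells/well were exposed to compounds for 48 h, anaerobically, at 37 deg C.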
mIDH1 inhibitor: blocks human mutant IDH1 R132H enzyme; O75874; IDH1-R132H enzyme, NADPH consumption, diaphorase/resazurin fluorescence; Potency, µM (doses to about 76.6 µM), for the others: top-dose activity change, negative = inhibition, actives largely listed as inhibitors; 390,000 compounds, 0.093% hits; AID 602179; note: potency is the fitted concentration of half-maximal effect; % is set by controls: 0 for no effect and ±100 for the full control effect; nearly all actives have a fitted effect of over 65% in size
Target sequence (O75874 whole entry R132H, stated change not applied): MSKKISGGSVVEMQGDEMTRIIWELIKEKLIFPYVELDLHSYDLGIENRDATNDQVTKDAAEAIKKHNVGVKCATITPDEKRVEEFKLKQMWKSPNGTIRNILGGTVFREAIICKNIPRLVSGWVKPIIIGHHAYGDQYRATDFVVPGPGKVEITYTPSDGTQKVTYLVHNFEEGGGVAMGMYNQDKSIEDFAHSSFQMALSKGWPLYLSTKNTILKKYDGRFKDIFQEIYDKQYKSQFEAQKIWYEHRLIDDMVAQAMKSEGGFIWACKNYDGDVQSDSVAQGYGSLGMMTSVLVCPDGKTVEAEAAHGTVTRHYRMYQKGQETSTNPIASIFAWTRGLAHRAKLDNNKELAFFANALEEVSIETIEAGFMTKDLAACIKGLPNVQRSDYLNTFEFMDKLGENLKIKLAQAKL
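IDH1-R132H (0.5 ug/mL) preincubated 30 min with compound, then NADPH (0.016 mM) and alpha-KG (2 mM) added; 80 min at RT, pH 7.5. Remaining NADPH coupled via diaphorase/resazurin to fluorescence (540/590 nm); concentration-response curves normalized to no-enzyme control.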
Anesthetic bind: binds horse apoferritin like a general anesthetic. apoferritin/1-aminoanthracene competitive binding, fluorescence. Potency, µM (series often up to 77.5 µM), inactives show top-dose activity change, negative = displacement, most hits filed as inhibitors. 350,000 compounds, 0.074% hits. AID 485281; note: potency is the fitted concentration of half-maximal effect; % is set by controls: 0 for no effect and ±100 for the full control effect; nearly all actives have a fitted effect of over 20% in size
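Probe: 1-aminoanthracene (50% saturated, PBS). Protein: horse-spleen apoferritin, 10 uM. Incubation: 10 min, room temperature. Detection: 380 nm excitation, 535 nm emission. Analysis: normalized response, four-parameter Hill.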
Resorufin autofl: interferes with resorufin fluorescence in IDH1 counter-screen | shares compounds with mIDH1 inhibitor | inhibition of signal, % at 51.2 µM | Resorufin detection reagent fluorescence interference, cell-free | 750 tested, under 10 active;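 note: 0% = wells with normal resorufin and full inhibition = wells lacking resorufin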
IDH1 WT: inhibits human wild-type IDH1, mutant selectivity check. shares compounds with mIDH1 inhibitor. WT IDH1 enzyme, NADPH diaphorase/resazurin fluorescence. Potency, µM (titrated, usually from 115 µM), without a hit: at the highest dose activity change, negative = inhibition, usual class: inhibitors. 750 compounds, 9% hits. AID 623995;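 note: potency is the fitted concentration of half-maximal effect; 0% = full WT IDH1 enzyme control and full inhibition = no enzyme wells; nearly all actives have a fitted effect of over 55% in size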
Target sequence (O75874 whole entry, looked up): as the sequence (O75874 whole entry R132H, stated change not applied) above, with H132R counted along it
IDH1 R132H conf: inhibits human mutant IDH1 enzyme in cherrypick confirmation; AID 624002; IDH1 R132H enzyme, NADPH diaphorase/resazurin fluorescence; Potency, µM (series often up to 76.6 µM), inactives show top-dose activity change, negative = inhibition, hits mostly inhibitors; 750 compounds, 83% hits; shares compounds with mIDH1 inhibitor; note: potency is the fitted concentration of half-maximal effect; nearly all actives have a fitted effect of over 50% in size
* marks the source's active call; other numbers are inactive results; ? = inconclusive; nt = not tested or not shown; [ ] = another dose, or the depositor's remark. Unless noted, calls come from the whole dose curve; as a rule, active = well fitted curve in the direction sought with a large enough effect; inconclusive = small, poorly fitted or top-dose-only effect, or another doubt; inactive = no such curve, though single readings can be large; an effect the other way counts as inactive or inconclusive.

SMILES	Nrf2 ARE act	Nrf2 inh	A549 viability	Giardia killer	mIDH1 inhibitor	Anesthetic bind	Resorufin autofl	IDH1 WT	IDH1 R132H conf
COc1ccc(C(=O)N2CCC2(C)C(=O)NC(C)C)cc1OC (stereo unspecified)	0%[9.22 µM]	nt	nt	nt	nt	nt	nt	nt	nt
O=C(NCc1ccco1)C(c1ccccc1)N(C(=O)Cc1cccs1)c1ccccc1F (stereo unspecified)	0%	?	1%	25	21µM*	5%	-4	-1%	14µM*
O=C(OCC#CCSc1nnc(-c2cccc3ccccc23)o1)c1ccc(F)nc1	nt	8%	-10%	nt	nt	nt	nt	nt	nt
Cn1c(NCc2ccncc2)nc2cc(-c3ccsc3)sc2c1=O	35%	nt	nt	nt	nt	nt	nt	nt	nt
Cc1c(O)c2ccccc2n(-c2ccccc2)c1=O	0%	5%	-2%	-12	9%	nt	nt	nt	nt
CC(=O)Nc1ccc(Nc2nc3ccccc3nc2NS(=O)(=O)c2ccc(Cl)c([N+](=O)[O-])c2)cc1	10%	5%	-3%	-15	-3%	nt	nt	nt	nt
COc1ccc(C2Nc3ccccc3C(=O)N2Cc2ccco2)cc1COc1c(C)cccc1C (stereo unspecified)	nt	?	?	17	nt	nt	nt	nt	nt
CCOC(=O)C1=C(O)/C(=C/c2ccc(OCC(=O)O)c(OCC)c2)SC1=Nc1ccc(OC)cc1	0%	-15%	-14%	-15	46µM*	-3%	8	50µM*	?
O=C(CCS(=O)(=O)c1ccc(Br)cc1)Nc1ccc(Cl)c(C(F)(F)F)c1	5%	?	3%	nt	21%	3%	nt	nt	nt
CCc1ccc(Sc2cc(C(=O)NC(C)CC)c3ccccc3n2)cc1 (stereo unspecified)	-1%	nt	9%	nt	?	?	-5	-12%	?
O=C(O)CCCCCN1C(=O)/C(=C/c2cn(-c3ccccc3)nc2-c2cccs2)SC1=S	10%	?	?	24	?	nt	-2	1%	35µM*
CCN(CCO)c1ncnc2c1sc1nc(C(C)C)c3c(c12)CC(C)(C)OC3	2%	-15%	0%	33	?	-13%	-13	7.1µM*	6.3µM*
CCc1ccc(-n2c(=O)c3c(C)c(C(=O)N(C)C)sc3n(Cc3cccc(C)c3)c2=O)cc1	0%	nt	6%	nt	?	2%	-3	-10%	32µM*
CCCSc1ccc([C@H]2N[C@@](C)(C(=O)OC)[C@H]3C(=O)N(C)C(=O)[C@@H]23)cc1	0%	-28%	0%	-11	19%	nt	nt	nt	nt
CC/C(=C\C1CCCCC1)C(NP(=O)(c1ccccc1)c1ccccc1)c1ccccc1 (stereo unspecified)	4%	?	-74%	-1	28µM*	?	-7	1%	22µM*
Cc1ccc(C2c3c(-c4cc(C)ccc4O)n[nH]c3C(=O)N2Cc2ccco2)cc1 (stereo unspecified)	-4%	15%	2%	nt	35µM*	-9%	-4	-4%	45µM*
O=S1(=O)N=C(Oc2cccc(Cl)c2)c2ccccc21	nt	-4%[65.3 µM]	-1%[65.3 µM]	nt	nt	nt	nt	nt	nt
CCc1ccc(NC(=O)c2ccc(CNS(=O)(=O)c3ccc4c(c3)C(C)(C)C(=O)N4C)cc2)cc1	6%	27%	-13%	nt	-11%	-16%	nt	nt	nt
